# In article PMC7862700, “An all-to-all approach to the identification of sequence-specific readers for epigenetic DNA modifications on cytosine”:
# How the values were obtained:
# Experiment in all cases: DAPPL (digital affinity profiling via proximity ligation, sequencing); 10 mM Tris-HCl pH 7.5, 50 mM NaCl, 1 mM DTT, 4% glycerol, room temperature, 30 min; GST-TFs on glutathione beads, 16-mer random dsDNA library, 0.1% formaldehyde crosslink after washing; high values mean tight binding
# FLI1 = biological target: T1, FLI1 (Homo sapiens, UniProt Q01543 1-452); details: protein: recombinant; tags: N-terminal GST; dsDNA, one strand shown
# T1 sequence: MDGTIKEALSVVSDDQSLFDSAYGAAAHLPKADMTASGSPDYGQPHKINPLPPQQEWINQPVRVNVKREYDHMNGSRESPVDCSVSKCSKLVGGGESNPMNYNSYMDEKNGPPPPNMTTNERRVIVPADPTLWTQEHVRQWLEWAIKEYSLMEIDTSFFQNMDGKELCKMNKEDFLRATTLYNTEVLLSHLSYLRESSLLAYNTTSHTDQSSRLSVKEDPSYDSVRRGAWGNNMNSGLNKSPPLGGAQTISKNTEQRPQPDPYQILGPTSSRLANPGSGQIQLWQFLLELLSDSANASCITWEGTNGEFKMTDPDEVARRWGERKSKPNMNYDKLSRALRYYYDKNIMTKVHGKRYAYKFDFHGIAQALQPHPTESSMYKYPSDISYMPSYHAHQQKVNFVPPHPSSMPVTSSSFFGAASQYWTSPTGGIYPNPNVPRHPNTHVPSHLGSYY
# Method in brief: (§1)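 Human transcription factors fused to GST were expressed in yeast, captured on glutathione beads, given DNA barcodes and pooled with a GST-only negative control. Pools were incubated with 200 nmole of a 16-mer random double-stranded DNA library in Tris/NaCl/DTT/glycerol buffer at room temperature for 30 min. They were then washed, crosslinked with 0.1% formaldehyde, proximity-ligated (BsaI/T4 ligase, 1 h, 37 °C), PCR-amplified and sequenced on an Illumina NextSeq500. Binding signal is each 6-mer's read frequency for a factor divided by its frequency for the GST control.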
# ELK1 = biological target: T2, ELK1 (Homo sapiens, UniProt P19419 1-428); details: protein: recombinant; tags: N-terminal GST; dsDNA, one strand shown
# T2 sequence: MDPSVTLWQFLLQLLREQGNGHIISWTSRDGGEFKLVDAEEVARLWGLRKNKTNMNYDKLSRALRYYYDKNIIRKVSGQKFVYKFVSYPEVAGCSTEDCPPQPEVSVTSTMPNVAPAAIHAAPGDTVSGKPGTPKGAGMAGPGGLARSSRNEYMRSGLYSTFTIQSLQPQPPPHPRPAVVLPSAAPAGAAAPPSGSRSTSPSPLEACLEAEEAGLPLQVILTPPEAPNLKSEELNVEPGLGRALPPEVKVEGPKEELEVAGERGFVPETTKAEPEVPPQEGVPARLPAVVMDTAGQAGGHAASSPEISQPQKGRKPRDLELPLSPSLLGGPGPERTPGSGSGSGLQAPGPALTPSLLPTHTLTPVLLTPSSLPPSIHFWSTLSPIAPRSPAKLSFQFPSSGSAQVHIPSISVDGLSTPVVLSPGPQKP
# Method in brief: as §1
# GABPA = biological target: T3, GABPA (Homo sapiens, UniProt Q06546 1-454); details: protein: recombinant; tags: N-terminal GST; dsDNA, one strand shown
# T3 sequence: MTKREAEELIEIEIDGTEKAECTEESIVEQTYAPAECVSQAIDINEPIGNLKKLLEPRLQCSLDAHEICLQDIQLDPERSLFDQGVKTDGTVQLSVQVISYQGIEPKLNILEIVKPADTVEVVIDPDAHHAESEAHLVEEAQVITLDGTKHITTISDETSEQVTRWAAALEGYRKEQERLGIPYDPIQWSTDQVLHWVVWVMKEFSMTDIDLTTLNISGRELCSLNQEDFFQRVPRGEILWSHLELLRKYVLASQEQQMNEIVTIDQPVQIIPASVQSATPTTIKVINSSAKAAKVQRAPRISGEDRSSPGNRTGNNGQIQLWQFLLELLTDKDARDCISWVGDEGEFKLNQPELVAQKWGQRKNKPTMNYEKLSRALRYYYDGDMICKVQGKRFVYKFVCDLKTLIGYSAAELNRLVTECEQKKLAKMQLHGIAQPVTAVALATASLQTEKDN
# Method in brief: as §1
# ERG = biological target: T4, ERG (Homo sapiens, UniProt P11308 1-479); details: protein: recombinant; tags: N-terminal GST; dsDNA, one strand shown
# T4 sequence: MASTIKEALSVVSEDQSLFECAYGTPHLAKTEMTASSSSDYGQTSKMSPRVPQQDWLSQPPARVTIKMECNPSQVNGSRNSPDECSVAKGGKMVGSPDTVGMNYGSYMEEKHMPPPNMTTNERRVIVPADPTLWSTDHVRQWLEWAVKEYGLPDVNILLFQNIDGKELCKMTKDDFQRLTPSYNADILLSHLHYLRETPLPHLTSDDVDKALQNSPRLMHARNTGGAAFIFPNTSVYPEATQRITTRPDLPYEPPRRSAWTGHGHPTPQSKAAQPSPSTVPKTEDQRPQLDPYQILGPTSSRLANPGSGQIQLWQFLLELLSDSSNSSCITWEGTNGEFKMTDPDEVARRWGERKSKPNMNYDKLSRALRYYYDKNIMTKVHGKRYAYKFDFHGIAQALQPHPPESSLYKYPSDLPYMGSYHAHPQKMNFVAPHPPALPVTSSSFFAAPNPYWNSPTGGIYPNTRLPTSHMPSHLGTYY
# Method in brief: as §1
# ELF1 = ELF1 (Homo sapiens, UniProt P32519 1-619); details: protein: recombinant; tags: N-terminal GST; dsDNA, one strand shown
# Method in brief: as §1
# EHF = biological target: T5, EHF (Homo sapiens, UniProt Q9NZC4 1-300); details: protein: recombinant; tags: N-terminal GST; dsDNA, one strand shown
# T5 sequence: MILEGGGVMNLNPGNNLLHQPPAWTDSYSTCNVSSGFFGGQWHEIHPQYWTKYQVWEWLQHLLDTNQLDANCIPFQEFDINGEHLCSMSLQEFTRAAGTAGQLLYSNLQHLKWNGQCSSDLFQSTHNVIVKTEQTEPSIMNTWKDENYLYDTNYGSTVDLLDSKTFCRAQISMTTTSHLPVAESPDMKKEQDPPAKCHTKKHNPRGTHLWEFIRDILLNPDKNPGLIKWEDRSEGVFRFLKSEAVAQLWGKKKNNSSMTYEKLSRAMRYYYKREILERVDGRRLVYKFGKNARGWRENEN
# Method in brief: as §1
# SPI1 = SPI1 (Homo sapiens, UniProt P17947 1-270); details: protein: recombinant; tags: N-terminal GST; dsDNA, one strand shown
# Method in brief: as §1
# SPIB = SPIB (Homo sapiens, UniProt Q01892 1-262); details: protein: recombinant; tags: N-terminal GST; dsDNA, one strand shown
# Method in brief: as §1
# ELK3 = biological target: T6, ELK3 (Homo sapiens, UniProt P41970 1-407); details: protein: recombinant; tags: N-terminal GST; dsDNA, one strand shown
# T6 sequence: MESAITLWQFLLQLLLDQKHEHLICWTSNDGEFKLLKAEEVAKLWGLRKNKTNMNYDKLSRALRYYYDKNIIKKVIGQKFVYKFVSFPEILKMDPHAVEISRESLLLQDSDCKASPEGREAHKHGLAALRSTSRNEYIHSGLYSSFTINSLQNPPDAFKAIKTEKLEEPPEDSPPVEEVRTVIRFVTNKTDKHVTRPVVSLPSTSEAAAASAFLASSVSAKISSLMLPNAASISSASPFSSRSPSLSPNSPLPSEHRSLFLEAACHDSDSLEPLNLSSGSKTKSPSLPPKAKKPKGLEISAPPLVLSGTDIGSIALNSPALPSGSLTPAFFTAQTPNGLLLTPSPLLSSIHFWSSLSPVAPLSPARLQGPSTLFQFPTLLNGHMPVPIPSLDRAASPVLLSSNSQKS
# Method in brief: as §1
# FEV = biological target: T7, FEV (Homo sapiens, UniProt Q99581 1-238); details: protein: recombinant; tags: N-terminal GST; dsDNA, one strand shown
# T7 sequence: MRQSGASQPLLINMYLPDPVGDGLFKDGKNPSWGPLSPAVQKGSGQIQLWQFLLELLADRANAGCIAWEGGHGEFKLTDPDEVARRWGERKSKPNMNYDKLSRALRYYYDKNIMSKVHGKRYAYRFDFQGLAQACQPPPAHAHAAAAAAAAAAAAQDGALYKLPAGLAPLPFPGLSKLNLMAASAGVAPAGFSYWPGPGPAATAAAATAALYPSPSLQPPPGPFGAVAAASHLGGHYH
# Method in brief: as §1
# ETV5 = ETV5 (Homo sapiens, UniProt P41161 1-510); details: protein: recombinant; tags: N-terminal GST; dsDNA, one strand shown
# Method in brief: as §1
# HSF1 = HSF1 (Homo sapiens, UniProt Q00613 1-529); details: protein: recombinant; tags: N-terminal GST; chain copies: 3; dsDNA, one strand shown
# Method in brief: as §1
# SPIC = biological target: T8, SPIC (Homo sapiens, UniProt Q8N5J4 1-248); details: protein: recombinant; tags: N-terminal GST; dsDNA, one strand shown
# T8 sequence: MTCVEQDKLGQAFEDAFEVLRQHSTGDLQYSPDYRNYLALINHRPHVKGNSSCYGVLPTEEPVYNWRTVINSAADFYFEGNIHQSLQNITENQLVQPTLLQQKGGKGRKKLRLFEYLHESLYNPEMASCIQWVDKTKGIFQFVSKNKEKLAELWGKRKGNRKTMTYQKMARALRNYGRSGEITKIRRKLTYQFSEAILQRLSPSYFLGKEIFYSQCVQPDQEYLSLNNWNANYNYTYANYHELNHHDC
# Method in brief: as §1
# ELF4 = ELF4 (Homo sapiens, UniProt Q99607 1-663); details: protein: recombinant; tags: N-terminal GST; dsDNA, one strand shown
# Method in brief: as §1
# ELK4 = biological target: T9, ELK4 (Homo sapiens, UniProt P28324-2 1-405); details: protein: recombinant; tags: N-terminal GST; dsDNA, one strand shown
# T9 sequence: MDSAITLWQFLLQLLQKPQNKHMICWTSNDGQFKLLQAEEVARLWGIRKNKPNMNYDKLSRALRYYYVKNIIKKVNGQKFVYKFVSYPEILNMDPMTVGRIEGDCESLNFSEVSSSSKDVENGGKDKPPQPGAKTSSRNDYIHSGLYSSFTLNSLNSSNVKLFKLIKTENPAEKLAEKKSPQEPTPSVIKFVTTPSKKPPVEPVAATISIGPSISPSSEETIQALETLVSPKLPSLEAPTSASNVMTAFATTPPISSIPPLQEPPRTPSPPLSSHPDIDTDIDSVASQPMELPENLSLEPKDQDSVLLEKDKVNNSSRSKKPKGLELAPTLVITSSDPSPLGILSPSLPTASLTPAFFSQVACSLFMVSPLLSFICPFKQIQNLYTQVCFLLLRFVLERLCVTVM
# Method in brief: as §1
# ETV2 = biological target: T10, ETV2 (Homo sapiens, UniProt O00321 1-342); details: protein: recombinant; tags: N-terminal GST; dsDNA, one strand shown
# T10 sequence: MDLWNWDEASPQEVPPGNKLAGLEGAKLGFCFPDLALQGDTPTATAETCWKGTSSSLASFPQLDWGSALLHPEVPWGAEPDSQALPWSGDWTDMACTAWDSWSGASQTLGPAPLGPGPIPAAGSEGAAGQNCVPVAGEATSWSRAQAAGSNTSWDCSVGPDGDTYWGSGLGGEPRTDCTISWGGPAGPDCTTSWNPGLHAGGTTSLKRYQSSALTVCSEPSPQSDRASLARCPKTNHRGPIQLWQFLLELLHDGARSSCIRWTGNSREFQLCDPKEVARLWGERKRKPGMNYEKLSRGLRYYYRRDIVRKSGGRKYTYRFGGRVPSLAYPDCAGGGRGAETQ
# Method in brief: as §1
# ELF3 = biological target: T11, ELF3 (Homo sapiens, UniProt P78545 1-371); details: protein: recombinant; tags: N-terminal GST; dsDNA, one strand shown
# T11 sequence: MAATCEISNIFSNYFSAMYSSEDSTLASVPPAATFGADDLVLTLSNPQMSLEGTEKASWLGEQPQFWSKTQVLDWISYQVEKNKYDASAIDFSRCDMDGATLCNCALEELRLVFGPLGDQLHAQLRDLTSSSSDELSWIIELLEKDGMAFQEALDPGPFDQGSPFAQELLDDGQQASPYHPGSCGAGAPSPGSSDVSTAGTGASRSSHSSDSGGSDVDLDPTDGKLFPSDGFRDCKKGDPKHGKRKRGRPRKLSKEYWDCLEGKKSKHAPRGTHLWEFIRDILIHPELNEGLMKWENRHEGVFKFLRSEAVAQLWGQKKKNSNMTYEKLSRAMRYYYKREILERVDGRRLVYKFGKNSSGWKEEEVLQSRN
# Method in brief: as §1
# CRX = CRX (Homo sapiens, UniProt O43186 1-299); details: protein: recombinant; tags: N-terminal GST; dsDNA, one strand shown
# Method in brief: as §1
# ETV1 = ETV1 (Homo sapiens, UniProt P50549 1-477); details: protein: recombinant; tags: N-terminal GST; dsDNA, one strand shown
# Method in brief: as §1
# Chain of ELF4 (Q99607 whole entry): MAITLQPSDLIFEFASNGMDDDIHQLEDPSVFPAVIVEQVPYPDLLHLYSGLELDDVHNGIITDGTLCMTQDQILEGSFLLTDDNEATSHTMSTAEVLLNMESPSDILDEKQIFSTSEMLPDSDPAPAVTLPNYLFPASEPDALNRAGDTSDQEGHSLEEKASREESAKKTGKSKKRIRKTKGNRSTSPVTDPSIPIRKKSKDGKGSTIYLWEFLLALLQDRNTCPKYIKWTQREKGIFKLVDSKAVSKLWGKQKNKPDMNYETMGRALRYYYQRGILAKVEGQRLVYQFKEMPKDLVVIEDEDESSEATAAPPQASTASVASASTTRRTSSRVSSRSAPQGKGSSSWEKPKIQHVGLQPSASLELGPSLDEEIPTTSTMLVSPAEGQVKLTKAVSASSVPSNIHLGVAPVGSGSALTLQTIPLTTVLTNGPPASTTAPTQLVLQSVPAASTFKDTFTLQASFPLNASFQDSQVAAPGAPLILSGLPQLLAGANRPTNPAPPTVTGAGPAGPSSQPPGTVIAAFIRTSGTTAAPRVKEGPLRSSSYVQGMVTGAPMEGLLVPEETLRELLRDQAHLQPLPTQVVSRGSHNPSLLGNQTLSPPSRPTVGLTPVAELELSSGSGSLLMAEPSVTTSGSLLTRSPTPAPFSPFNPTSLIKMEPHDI
# Chain of HSF1 (Q00613 whole entry): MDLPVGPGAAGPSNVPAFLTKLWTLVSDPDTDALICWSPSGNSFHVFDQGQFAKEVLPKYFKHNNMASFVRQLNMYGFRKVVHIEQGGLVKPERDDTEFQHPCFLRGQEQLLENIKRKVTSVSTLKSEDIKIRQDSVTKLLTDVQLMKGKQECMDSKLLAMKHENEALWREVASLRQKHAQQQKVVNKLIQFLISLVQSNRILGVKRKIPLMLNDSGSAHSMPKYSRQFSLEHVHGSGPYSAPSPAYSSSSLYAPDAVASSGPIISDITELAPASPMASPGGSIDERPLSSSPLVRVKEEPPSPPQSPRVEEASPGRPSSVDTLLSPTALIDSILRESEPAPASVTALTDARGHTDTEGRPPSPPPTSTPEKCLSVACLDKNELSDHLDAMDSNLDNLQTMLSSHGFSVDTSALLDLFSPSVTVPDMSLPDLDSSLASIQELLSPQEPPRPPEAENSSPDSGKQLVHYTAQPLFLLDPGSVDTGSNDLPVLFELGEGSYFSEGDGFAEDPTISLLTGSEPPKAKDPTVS
# Chain of ETV1 (P50549 whole entry): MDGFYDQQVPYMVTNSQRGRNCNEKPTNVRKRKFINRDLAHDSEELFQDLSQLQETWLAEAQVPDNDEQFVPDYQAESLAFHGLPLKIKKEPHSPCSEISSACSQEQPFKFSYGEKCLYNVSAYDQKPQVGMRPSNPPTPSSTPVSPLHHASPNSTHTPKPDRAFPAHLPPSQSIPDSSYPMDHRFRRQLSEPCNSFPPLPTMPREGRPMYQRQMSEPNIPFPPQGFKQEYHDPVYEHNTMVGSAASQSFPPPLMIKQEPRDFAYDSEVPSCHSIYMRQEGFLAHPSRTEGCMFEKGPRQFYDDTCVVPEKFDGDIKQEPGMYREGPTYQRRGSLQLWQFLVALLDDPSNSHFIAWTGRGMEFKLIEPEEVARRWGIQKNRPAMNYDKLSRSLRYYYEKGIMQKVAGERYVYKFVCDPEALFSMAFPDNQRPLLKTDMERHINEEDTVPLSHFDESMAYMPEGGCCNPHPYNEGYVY
# Chain of SPIB (Q01892 whole entry): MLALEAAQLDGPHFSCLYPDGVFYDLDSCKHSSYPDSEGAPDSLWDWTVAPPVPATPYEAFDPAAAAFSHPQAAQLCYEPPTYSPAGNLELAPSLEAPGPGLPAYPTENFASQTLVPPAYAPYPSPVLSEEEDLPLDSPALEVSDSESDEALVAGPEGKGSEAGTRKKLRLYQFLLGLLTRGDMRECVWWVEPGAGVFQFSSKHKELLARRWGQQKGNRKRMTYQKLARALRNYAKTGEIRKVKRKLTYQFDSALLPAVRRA
# Chain of ELF1 (P32519 whole entry): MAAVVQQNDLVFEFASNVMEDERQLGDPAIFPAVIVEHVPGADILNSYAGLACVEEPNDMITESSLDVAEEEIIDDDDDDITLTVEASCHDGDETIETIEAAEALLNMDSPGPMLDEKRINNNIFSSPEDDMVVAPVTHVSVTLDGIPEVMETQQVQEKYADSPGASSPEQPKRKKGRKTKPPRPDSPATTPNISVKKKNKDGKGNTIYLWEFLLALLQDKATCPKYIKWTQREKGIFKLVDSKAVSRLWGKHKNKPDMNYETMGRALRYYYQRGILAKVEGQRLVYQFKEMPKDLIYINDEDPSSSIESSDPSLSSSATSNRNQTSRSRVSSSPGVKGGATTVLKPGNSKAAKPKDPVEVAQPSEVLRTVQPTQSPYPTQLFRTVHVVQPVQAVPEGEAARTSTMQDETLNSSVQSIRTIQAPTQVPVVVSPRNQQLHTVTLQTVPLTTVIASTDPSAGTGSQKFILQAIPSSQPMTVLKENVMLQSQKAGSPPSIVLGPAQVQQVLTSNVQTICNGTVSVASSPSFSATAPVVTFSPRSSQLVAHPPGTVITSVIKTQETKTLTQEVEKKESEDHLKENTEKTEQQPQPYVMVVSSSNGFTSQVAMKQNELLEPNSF
# Chain of CRX (O43186 whole entry): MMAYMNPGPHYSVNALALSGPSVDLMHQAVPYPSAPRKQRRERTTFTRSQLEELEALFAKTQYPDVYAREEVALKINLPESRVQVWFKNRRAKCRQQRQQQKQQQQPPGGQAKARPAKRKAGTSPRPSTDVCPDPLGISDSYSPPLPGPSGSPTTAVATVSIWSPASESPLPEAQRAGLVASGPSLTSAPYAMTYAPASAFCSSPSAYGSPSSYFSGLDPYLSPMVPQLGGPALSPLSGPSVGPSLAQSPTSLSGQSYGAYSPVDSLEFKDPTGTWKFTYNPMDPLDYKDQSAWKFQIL
# Chain of ETV5 (P41161 whole entry): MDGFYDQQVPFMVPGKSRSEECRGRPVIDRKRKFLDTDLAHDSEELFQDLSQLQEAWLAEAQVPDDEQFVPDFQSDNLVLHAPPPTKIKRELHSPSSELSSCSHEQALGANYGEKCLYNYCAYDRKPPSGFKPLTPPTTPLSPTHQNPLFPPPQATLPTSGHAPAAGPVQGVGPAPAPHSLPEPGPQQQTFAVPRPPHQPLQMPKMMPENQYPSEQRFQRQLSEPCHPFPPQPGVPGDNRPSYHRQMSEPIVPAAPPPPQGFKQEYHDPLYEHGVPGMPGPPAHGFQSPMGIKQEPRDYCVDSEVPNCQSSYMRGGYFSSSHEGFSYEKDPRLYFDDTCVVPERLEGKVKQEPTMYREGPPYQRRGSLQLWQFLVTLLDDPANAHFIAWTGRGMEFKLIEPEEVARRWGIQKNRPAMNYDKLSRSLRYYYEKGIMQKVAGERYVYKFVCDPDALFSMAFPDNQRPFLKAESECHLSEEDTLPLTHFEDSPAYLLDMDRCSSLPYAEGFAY
sequence,measurement,setting,value
GCCTTG,binding signal,FLI1,"1.34 fold enrichment (6-mer frequency, TF over GST control)"
same,binding signal,ELK1,"1.27 fold enrichment (6-mer frequency, TF over GST control)"
same,binding signal,GABPA,"1.33 fold enrichment (6-mer frequency, TF over GST control)"
same,binding signal,ERG,"1.26 fold enrichment (6-mer frequency, TF over GST control)"
same,binding signal,ELF1,"1.29 fold enrichment (6-mer frequency, TF over GST control)"
same,binding signal,EHF,"1.24 fold enrichment (6-mer frequency, TF over GST control)"
same,binding signal,SPI1,"1.25 fold enrichment (6-mer frequency, TF over GST control)"
same,binding signal,SPIB,"1.23 fold enrichment (6-mer frequency, TF over GST control)"
same,binding signal,ELK3,"1.18 fold enrichment (6-mer frequency, TF over GST control)"
same,binding signal,FEV,"1.13 fold enrichment (6-mer frequency, TF over GST control)"
same,binding signal,ETV5,"1.34 fold enrichment (6-mer frequency, TF over GST control)"
same,binding signal,HSF1,"1.06 fold enrichment (6-mer frequency, TF over GST control)"
same,binding signal,SPIC,"1.31 fold enrichment (6-mer frequency, TF over GST control)"
same,binding signal,ELF4,"1.21 fold enrichment (6-mer frequency, TF over GST control)"
same,binding signal,ELK4,"1.17 fold enrichment (6-mer frequency, TF over GST control)"
same,binding signal,ETV2,"1.09 fold enrichment (6-mer frequency, TF over GST control)"
same,binding signal,ELF3,"1.23 fold enrichment (6-mer frequency, TF over GST control)"
same,binding signal,CRX,"1.05 fold enrichment (6-mer frequency, TF over GST control)"
same,binding signal,ETV1,"1.18 fold enrichment (6-mer frequency, TF over GST control)"
